# What was measured:
# Settings in all cases: concentration: 1 μM, replicates: in singlicate; n = 1
# CSF1R = tested on: CSF1R
# CSK = tested on: CSK
# CSNK1A1L = tested on: CSNK1A1L
# CSNK1A1 = tested on: CSNK1A1
# CSNK1D = tested on: CSNK1D
# CSNK1E = tested on: CSNK1E
# CSNK1G1 = tested on: CSNK1G1
# CSNK1G2 = tested on: CSNK1G2
# CSNK1G3 = tested on: CSNK1G3
# CSNK2A1 = tested on: CSNK2A1
# 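Note: KINOMEscan kinase panel screen.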
smiles,measurement,setting,value
COc1ccc(Nc2nccc(N3CCC(NS(=O)(=O)c4ccc(NC(C)=O)cc4)C3)n2)cc1 (centres unmarked) [GSK1379729],%Inh,CSF1R,1%
same,%Inh,CSK,0%
same,%Inh,CSNK1A1L,13%
same,%Inh,CSNK1A1,32%
same,%Inh,CSNK1D,17%
same,%Inh,CSNK1E,25%
same,%Inh,CSNK1G1,6%
same,%Inh,CSNK1G2,18%
same,%Inh,CSNK1G3,28%
same,%Inh,CSNK2A1,15%
CN1C(=O)C(Nc2ccccc2)=C(c2ccccc2)C1=O [SB-300079],%Inh,CSF1R,16%
same,%Inh,CSK,0%
same,%Inh,CSNK1A1L,0%
same,%Inh,CSNK1A1,0%
same,%Inh,CSNK1D,0%
same,%Inh,CSNK1E,0%
same,%Inh,CSNK1G1,0%
same,%Inh,CSNK1G2,0%
same,%Inh,CSNK1G3,0%
same,%Inh,CSNK2A1,0%
CN1C(=O)C(Nc2cc(Cl)c(O)c(Cl)c2)=C(c2ccc(Cl)cc2)C1=O [SB-404321],%Inh,CSF1R,0%
same,%Inh,CSK,0%
same,%Inh,CSNK1A1L,0%
same,%Inh,CSNK1A1,0%
same,%Inh,CSNK1D,0%
same,%Inh,CSNK1E,0%
same,%Inh,CSNK1G1,0%
same,%Inh,CSNK1G2,0%
same,%Inh,CSNK1G3,6%
same,%Inh,CSNK2A1,0%
CCCNC(=O)Nc1ccc(Oc2ncnc3ccn(C)c23)cc1,%Inh,CSF1R,29%
same,%Inh,CSK,0%
same,%Inh,CSNK1A1L,7%
same,%Inh,CSNK1A1,10%
same,%Inh,CSNK1D,9%
same,%Inh,CSNK1E,0%
same,%Inh,CSNK1G1,2%
same,%Inh,CSNK1G2,11%
same,%Inh,CSNK1G3,0%
same,%Inh,CSNK2A1,0%
CCC(=O)c1c(-c2ccccc2)c2cc(Cl)ccc2c(=O)n1Cc1cc(S(C)(=O)=O)n(CCC(C)(C)O)n1,%Inh,CSF1R,16%
same,%Inh,CSK,0%
same,%Inh,CSNK1A1L,0%
same,%Inh,CSNK1A1,31%
same,%Inh,CSNK1D,8%
same,%Inh,CSNK1E,0%
same,%Inh,CSNK1G1,21%
same,%Inh,CSNK1G2,15%
same,%Inh,CSNK1G3,0%
same,%Inh,CSNK2A1,17%
Nc1n[nH]c2ncc(-c3ccccc3)cc12 [SB-517081],%Inh,CSF1R,47%
same,%Inh,CSK,0%
same,%Inh,CSNK1A1L,9%
same,%Inh,CSNK1A1,0%
same,%Inh,CSNK1D,30%
same,%Inh,CSNK1E,15%
same,%Inh,CSNK1G1,68%
same,%Inh,CSNK1G2,0%
same,%Inh,CSNK1G3,6%
same,%Inh,CSNK2A1,0%
COc1ccc(-c2cc3c(C)nc(N)nc3n([C@H]3CC[C@H](OCCO)CC3)c2=O)cn1,%Inh,CSF1R,5%
same,%Inh,CSK,13%
same,%Inh,CSNK1A1L,0%
same,%Inh,CSNK1A1,24%
same,%Inh,CSNK1D,1%
same,%Inh,CSNK1E,4%
same,%Inh,CSNK1G1,0%
same,%Inh,CSNK1G2,0%
same,%Inh,CSNK1G3,0%
same,%Inh,CSNK2A1,0%
O=C1NC(=O)C(c2ccccc2)=C1Nc1cccc(O)c1 [SB-390534],%Inh,CSF1R,10%
same,%Inh,CSK,0%
same,%Inh,CSNK1A1L,8%
same,%Inh,CSNK1A1,19%
same,%Inh,CSNK1D,0%
same,%Inh,CSNK1E,16%
same,%Inh,CSNK1G1,0%
same,%Inh,CSNK1G2,0%
same,%Inh,CSNK1G3,8%
same,%Inh,CSNK2A1,0%
CCS(=O)(=O)c1ccc(OC)c(Nc2ncc(-c3ccc(F)cc3)o2)c1.Cl [GW591947],%Inh,CSF1R,0%
same,%Inh,CSK,0%
same,%Inh,CSNK1A1L,0%
same,%Inh,CSNK1A1,0%
same,%Inh,CSNK1D,18%
same,%Inh,CSNK1E,40%
same,%Inh,CSNK1G1,13%
same,%Inh,CSNK1G2,0%
same,%Inh,CSNK1G3,8%
same,%Inh,CSNK2A1,0%
CCC(=O)c1c(-c2ccccc2)c2cc(Cl)ccc2c(=O)n1Cc1cc(S(C)(=O)=O)n(CC(F)F)n1,%Inh,CSF1R,10%
same,%Inh,CSK,73%
same,%Inh,CSNK1A1L,0%
same,%Inh,CSNK1A1,0%
same,%Inh,CSNK1D,0%
same,%Inh,CSNK1E,1%
same,%Inh,CSNK1G1,0%
same,%Inh,CSNK1G2,7%
same,%Inh,CSNK1G3,0%
same,%Inh,CSNK2A1,0%
Nc1nc(-c2ccccc2F)c(-c2ccnc3ccccc23)s1 [GW560459],%Inh,CSF1R,0%
same,%Inh,CSK,0%
same,%Inh,CSNK1A1L,7%
same,%Inh,CSNK1A1,72%
same,%Inh,CSNK1D,66%
same,%Inh,CSNK1E,51%
same,%Inh,CSNK1G1,13%
same,%Inh,CSNK1G2,1%
same,%Inh,CSNK1G3,25%
same,%Inh,CSNK2A1,0%
Cl.c1ccc(Cn2cnc3cc(Nc4ncnc5ccccc45)ccc32)cc1 [GW272142],%Inh,CSF1R,4%
same,%Inh,CSK,64%
same,%Inh,CSNK1A1L,11%
same,%Inh,CSNK1A1,0%
same,%Inh,CSNK1D,16%
same,%Inh,CSNK1E,42%
same,%Inh,CSNK1G1,1%
same,%Inh,CSNK1G2,1%
same,%Inh,CSNK1G3,27%
same,%Inh,CSNK2A1,0%
COc1cccc(C2=C(N(C)c3ccccc3)C(=O)NC2=O)c1 [SB-334865],%Inh,CSF1R,4%
same,%Inh,CSK,0%
same,%Inh,CSNK1A1L,1%
same,%Inh,CSNK1A1,0%
same,%Inh,CSNK1D,15%
same,%Inh,CSNK1E,2%
same,%Inh,CSNK1G1,1%
same,%Inh,CSNK1G2,0%
same,%Inh,CSNK1G3,2%
same,%Inh,CSNK2A1,0%
Cc1cc(Nc2nc(-c3cccc(C)n3)nc3ccccc23)ccn1 [GW872411],%Inh,CSF1R,0%
same,%Inh,CSK,0%
same,%Inh,CSNK1A1L,0%
same,%Inh,CSNK1A1,0%
same,%Inh,CSNK1D,35%
same,%Inh,CSNK1E,31%
same,%Inh,CSNK1G1,3%
same,%Inh,CSNK1G2,0%
same,%Inh,CSNK1G3,0%
same,%Inh,CSNK2A1,0%
CCC(=O)c1c(-c2ccccc2)c2cc(Cl)ccc2c(=O)n1Cc1ccc(C(=O)O)cc1,%Inh,CSF1R,2%
same,%Inh,CSK,0%
same,%Inh,CSNK1A1L,1%
same,%Inh,CSNK1A1,0%
same,%Inh,CSNK1D,0%
same,%Inh,CSNK1E,0%
same,%Inh,CSNK1G1,0%
same,%Inh,CSNK1G2,0%
same,%Inh,CSNK1G3,0%
same,%Inh,CSNK2A1,0%
COC(=O)c1c(-c2ccccc2)c2cc(Br)ccc2c(=O)n1Cc1ccc(S(C)(=O)=O)cc1,%Inh,CSF1R,16%
same,%Inh,CSK,0%
same,%Inh,CSNK1A1L,9%
same,%Inh,CSNK1A1,30%
same,%Inh,CSNK1D,9%
same,%Inh,CSNK1E,0%
same,%Inh,CSNK1G1,7%
same,%Inh,CSNK1G2,13%
same,%Inh,CSNK1G3,0%
same,%Inh,CSNK2A1,0%
C[C@@H]1CC[C@H](C(=O)NC2CCCCC2)CN1c1cc(-c2ccc3c(N)n[nH]c3c2)nc(N)n1 [GSK2291363],%Inh,CSF1R,26%
same,%Inh,CSK,0%
same,%Inh,CSNK1A1L,12%
same,%Inh,CSNK1A1,0%
same,%Inh,CSNK1D,17%
same,%Inh,CSNK1E,24%
same,%Inh,CSNK1G1,14%
same,%Inh,CSNK1G2,3%
same,%Inh,CSNK1G3,30%
same,%Inh,CSNK2A1,21%

# Reference: paper PMC5540273 (PLoS ONE, 2017)
